Where “and” joins values, the source holds several entries; their conditions need not be identical. Equal entries are not always repeated. Results filed as inconclusive are left out. A call without a number means that no potency is given here. A structure can be active in one record and inactive in another. Calls of active or inactive are those of the source. Unless noted, calls follow the shape of the full dose curve.
Assays:
[1] = Nuclear factor erythroid 2-related factor 2/antioxidant responsive element (Nrf2/ARE) small molecule agonists: qHTS cell viability counter screen in human keratinocytes (AID 1919968; active = well fitted curve in the direction sought with a large enough effect in the repeat runs; an effect the other way counts as inactive or inconclusive; also: nearly all actives have a fitted effect of over 55% in size; also: potency is read from the fitted curve at half-maximal effect)
In short: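 Viability counter-screen: KeratinoSens reporter cells, DMSO-delivered compounds, 23 h at 37 C, CellTiter-Fluor fluorescence.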

[2] = Nuclear factor erythroid 2-related factor 2/antioxidant responsive element (Nrf2/ARE) small molecule agonists: luciferase reporter gene qHTS assay in human keratinocytes (AID 1919969); also: nearly all actives have a fitted effect of over 35% in size; also: potency is read from the fitted curve at half-maximal effect
[3] = biological target: Gonadotropin-releasing hormone receptor (Homo sapiens) (UniProt P30968); test: Human gonadotropin-releasing hormone receptor (GnRHR) small molecule agonists, calcium flux assay in GnRHR-HEK293 cells (AID 1920063); also: nearly all actives have a fitted effect of over 35% in size
Sequence of Gonadotropin-releasing hormone receptor (Homo sapiens) (P30968 whole entry, looked up): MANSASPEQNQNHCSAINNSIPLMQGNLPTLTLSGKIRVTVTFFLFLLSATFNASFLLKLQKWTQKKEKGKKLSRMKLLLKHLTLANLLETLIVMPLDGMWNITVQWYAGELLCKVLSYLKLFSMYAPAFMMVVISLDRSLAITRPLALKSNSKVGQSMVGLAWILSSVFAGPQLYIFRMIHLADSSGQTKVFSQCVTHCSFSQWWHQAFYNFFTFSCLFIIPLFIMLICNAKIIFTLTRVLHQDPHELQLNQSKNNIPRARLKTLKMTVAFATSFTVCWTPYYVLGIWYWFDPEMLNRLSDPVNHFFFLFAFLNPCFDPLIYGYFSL
In short: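 Tox21-format agonist screen using human GnRHR-expressing HEK293 cells and a fluorescent calcium dye; kinetic 3-min fluorescence reading after compound addition, 15-point concentration series run in triplicate.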

[4] = biological target: KiSS-1 receptor (Homo sapiens) (UniProt Q969F8); test: Human kisspeptin (KISS1R) small molecule agonists, calcium flux assay in KISS1R-HEK293 cells (AID 1920064; active = well fitted curve in the direction sought with a large enough effect in the repeat runs; an effect the other way counts as inactive or inconclusive)
Sequence of KiSS-1 receptor (Homo sapiens) (Q969F8 whole entry, looked up): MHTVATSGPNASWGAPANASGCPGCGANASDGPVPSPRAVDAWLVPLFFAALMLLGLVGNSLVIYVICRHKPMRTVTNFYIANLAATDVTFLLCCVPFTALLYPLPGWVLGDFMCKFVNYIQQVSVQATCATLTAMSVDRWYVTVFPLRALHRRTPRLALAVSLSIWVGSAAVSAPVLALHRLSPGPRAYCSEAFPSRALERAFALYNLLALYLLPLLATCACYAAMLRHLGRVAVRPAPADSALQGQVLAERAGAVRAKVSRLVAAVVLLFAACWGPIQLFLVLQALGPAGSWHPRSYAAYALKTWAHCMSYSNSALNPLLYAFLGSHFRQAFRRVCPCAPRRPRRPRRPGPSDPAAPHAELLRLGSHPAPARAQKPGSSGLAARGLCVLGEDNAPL
In short: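 Intracellular calcium mobilization in KISS1R-HEK293 cells was recorded by fluorescence (Ex/Em 480/540) for 3 min following compound addition to cells pre-loaded 1 h with calcium dye.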

[5] = G protein-coupled receptor (GPCR) small molecule agonists, calcium flux assay: HEK293 wild type cell line counter screen (AID 1920065)
In short: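 In this agonist-mode screen, ATP is the positive control and DMSO the vehicle. Cells grow 18 h before a 1 h dye incubation at 37 C; signal is taken at Ex/Em 480/540 over 3 min.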

[6] = p53 small molecule agonists, cell-based qHTS assay with human liver microsomes (AID 1963577);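 also: p53 response element beta-lactamase reporter cells with liver microsomes plus NADPH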
In short: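 Steps: plate p53RE-bla cells, incubate 5 h at 37 C; add compound in DMSO; add microsomes (0.5 mg/mL final) and NADPH (0.5 mg/mL final); incubate 16 h at 37 C; add LiveBLAzer, 2 h RT; read fluorescence.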

[7] = p53 small molecule agonists, cell-based qHTS assay with rat liver microsomes (AID 1963578)
In short: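 Metabolic activation is supplied by rat liver microsomes with NADPH (each 0.5 mg/mL final). p53RE-bla cells incubate with compound 16 h at 37 C; reporter activity is measured by LiveBLAzer fluorescence.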

[8] = p53 small molecule agonists, cell-based qHTS assay with human liver microsomes: qHTS cell viability counter screen (AID 1963579); also: nearly all actives have a fitted effect of over 45% in size; also: potency is read from the fitted curve at half-maximal effect
In short: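 After the 460/530 nm beta-lactamase read, CellTiter-Glo was added to the same wells and luminescence measured after 30 min at room temperature, giving viability of p53RE-bla cells treated 16 h with compounds plus microsomes and NADPH.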

[9] = p53 small molecule agonists, cell-based qHTS assay with rat liver microsomes: qHTS cell viability counter screen (AID 1963580); also: nearly all actives have a fitted effect of over 45% in size; also: potency is read from the fitted curve at half-maximal effect
In short: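 HCT-116 p53RE-bla, 4,000 cells/well, 5 h pre-incubation; cpd + rat liver microsomes 0.5 mg/mL + NADPH 0.5 mg/mL (final); 16 h, 37 C; CellTiter-Glo, 30 min RT; luminescence.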

[10] = p53 small molecule agonists, cell-based qHTS assay: qHTS cell viability counter screen (AID 1963581); also: nearly all actives have a fitted effect of over 45% in size; also: potency is read from the fitted curve at half-maximal effect
In short: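 Compounds are pinned onto HCT-116 p53RE-bla cells and left 16 h at 37 C. Following the reporter FRET read, ATP is quantified by CellTiter-Glo luminescence after 30 min at room temperature.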

[11] = p53 small molecule agonists, cell-based qHTS assay (AID 1963582; active = well fitted activation curve with a large enough effect in the signal ratio in the repeat runs, not every such curve was filed as active; the % refers to the signal ratio)
In short: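 Agonist activity was scored from beta-lactamase FRET fluorescence in p53RE-bla cells treated 16 h at 37 C with compounds in DMSO, substrate incubation being 2 h at room temperature.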

[12] = cAMP Responsive Elements (CRE) small molecule agonists, cell-based qHTS assay (AID 1963590)
In short: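 FRET-based beta-lactamase readout (LiveBLAzer B/G, 2 h RT) quantified CRE activation in HEK 293T CRE-bla cells after 3 h treatment with DMSO-dissolved compounds.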

[13] = cAMP Responsive Elements (CRE) small molecule antagonists, cell-based qHTS assay (AID 1963591; active = well fitted inhibition curve with a large enough effect in the signal ratio in the repeat runs, not every such curve was filed as active; the % refers to the signal ratio)
In short: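 qHTS in CRE-bla HEK 293T cells: compound in DMSO, then 0.25 uM NKH477 (final), 3 h at 37 °C/5% CO2; beta-lactamase FRET read-out after 2 h substrate incubation.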

[14] = biological target: Beta-2 adrenergic receptor (Homo sapiens) (UniProt P07550); test: Adrenergic beta2 receptor (ADRB2) small molecule antagonists, cell-based qHTS assay (AID 1963592); also: series mostly up to about 92 µM; nearly all actives have a fitted effect of over 50% in size
Sequence of Beta-2 adrenergic receptor (Homo sapiens) (P07550 whole entry, looked up): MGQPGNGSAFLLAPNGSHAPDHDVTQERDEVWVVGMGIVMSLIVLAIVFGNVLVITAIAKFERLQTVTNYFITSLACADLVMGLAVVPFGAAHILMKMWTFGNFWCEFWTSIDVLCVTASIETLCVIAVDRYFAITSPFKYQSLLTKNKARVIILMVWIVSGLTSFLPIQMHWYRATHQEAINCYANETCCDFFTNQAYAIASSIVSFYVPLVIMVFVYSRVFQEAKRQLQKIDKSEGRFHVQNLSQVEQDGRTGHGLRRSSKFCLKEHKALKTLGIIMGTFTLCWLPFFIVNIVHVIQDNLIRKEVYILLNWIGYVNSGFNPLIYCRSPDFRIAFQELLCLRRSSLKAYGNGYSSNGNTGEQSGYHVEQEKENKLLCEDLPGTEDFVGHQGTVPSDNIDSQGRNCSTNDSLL
In short: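 Cells (CHO, stable ADRB2 overexpression) incubated 18-20hr at 37C; compounds added from DMSO; agonist mix (1nM isoproterenol, 100uM IBMX, 25uM Ro-20-1724) added; 0.5hr RT; d2-cAMP and anti-cAMP-cryptate added; 1hr RT; 665/615 nm read.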

[15] = biological target: Beta-2 adrenergic receptor (Homo sapiens) (UniProt P07550); test: Adrenergic beta2 receptor (ADRB2) small molecule agonists, cell-based qHTS assay (AID 1963593);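 also: CHO cells stably overexpressing human ADRB2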
In short: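 CHO cells stably over-expressing ADRB2 were plated overnight at 37C, then dosed with compounds plus a stimulation mix containing 100uM IBMX and 25uM Ro-20-1724 for 0.5hr at room temperature. cAMP was measured by HTRF competition, 1hr.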

[16] = biological target: D(2) dopamine receptor (Homo sapiens) (UniProt P14416); test: Dopamine D2 receptor (DRD2) small molecule agonists, cell-based qHTS assay (AID 1963594); also: nearly all actives have a fitted effect of over 35% in size
Sequence of D(2) dopamine receptor (Homo sapiens) (P14416 whole entry, looked up): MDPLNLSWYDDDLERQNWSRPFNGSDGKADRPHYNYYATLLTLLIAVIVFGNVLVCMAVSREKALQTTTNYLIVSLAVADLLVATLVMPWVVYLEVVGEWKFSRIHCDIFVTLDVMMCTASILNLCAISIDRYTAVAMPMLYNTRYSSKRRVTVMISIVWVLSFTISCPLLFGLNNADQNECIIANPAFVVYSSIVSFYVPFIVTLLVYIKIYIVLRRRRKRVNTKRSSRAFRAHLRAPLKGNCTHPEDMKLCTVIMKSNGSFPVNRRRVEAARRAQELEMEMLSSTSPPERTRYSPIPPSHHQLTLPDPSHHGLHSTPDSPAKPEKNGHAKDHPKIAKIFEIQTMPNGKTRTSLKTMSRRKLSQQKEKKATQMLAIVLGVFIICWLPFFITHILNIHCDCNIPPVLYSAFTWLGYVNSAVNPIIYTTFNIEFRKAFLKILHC
In short: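 cAMP accumulation in DRD2-HEK293 cells measured by HTRF after 1 h detection; compounds added 10 min before NKH477 (200nM […]) forskolin-analogue stimulation, 30 min at room temperature, with Ro20-1724 present at 0.1 mM final.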

[17] = biological target: D(2) dopamine receptor (Homo sapiens) (UniProt P14416); test: Dopamine D2 receptor (DRD2) small molecule antagonists, cell-based qHTS assay (AID 1963595; active = well fitted inhibition curve with a large enough effect in the signal ratio in the repeat runs, with a control signal flat; the % refers to the signal ratio)
In short: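 Cells were plated and grown for 24 h at 37 °C. Ro20-1724 (0.1 mM final) went in first, then compound for 10 min. NKH477 (200 nM) with quinpirole (12 nM) followed for 30 min at RT, then HTRF detection reagents for 1 h.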

[18] = biological target: 5-hydroxytryptamine receptor 2A (Homo sapiens) (UniProt P28223); test: 5-hydroxytryptamine receptor 2A (HTR2A) small molecule agonists, cell-based qHTS assay (AID 1963587); also: nearly all actives have a fitted effect of over 30% in size
Sequence of 5-hydroxytryptamine receptor 2A (Homo sapiens) (P28223 whole entry, looked up): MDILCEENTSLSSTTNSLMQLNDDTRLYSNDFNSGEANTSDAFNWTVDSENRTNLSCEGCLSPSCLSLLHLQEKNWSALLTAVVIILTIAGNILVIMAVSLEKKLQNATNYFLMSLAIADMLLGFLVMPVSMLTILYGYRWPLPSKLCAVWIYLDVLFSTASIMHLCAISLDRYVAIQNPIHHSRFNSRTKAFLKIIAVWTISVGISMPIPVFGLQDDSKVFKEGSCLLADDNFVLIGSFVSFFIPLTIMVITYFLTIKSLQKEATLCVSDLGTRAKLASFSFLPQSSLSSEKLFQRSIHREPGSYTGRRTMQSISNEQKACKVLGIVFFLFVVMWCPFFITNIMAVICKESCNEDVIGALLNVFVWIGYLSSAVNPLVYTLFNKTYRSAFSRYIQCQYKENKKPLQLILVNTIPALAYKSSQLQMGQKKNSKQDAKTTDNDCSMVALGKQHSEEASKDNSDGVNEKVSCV
In short: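 Kinetic calcium-flux fluorescence (2 min, 1 sec intervals) after compound addition in agonist mode. HTR2A-CHO cells were cultured 18 h, then dye-loaded 1 h at 37 C.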

[19] = biological target: Muscarinic acetylcholine receptor M1 (Homo sapiens) (UniProt P11229); test: Cholinergic receptor muscarinic 1 (CHRM1) small molecule agonists, cell-based qHTS assay (AID 1963589); also: nearly all actives have a fitted effect of over 35% in size
Sequence of Muscarinic acetylcholine receptor M1 (Homo sapiens) (P11229 whole entry, looked up): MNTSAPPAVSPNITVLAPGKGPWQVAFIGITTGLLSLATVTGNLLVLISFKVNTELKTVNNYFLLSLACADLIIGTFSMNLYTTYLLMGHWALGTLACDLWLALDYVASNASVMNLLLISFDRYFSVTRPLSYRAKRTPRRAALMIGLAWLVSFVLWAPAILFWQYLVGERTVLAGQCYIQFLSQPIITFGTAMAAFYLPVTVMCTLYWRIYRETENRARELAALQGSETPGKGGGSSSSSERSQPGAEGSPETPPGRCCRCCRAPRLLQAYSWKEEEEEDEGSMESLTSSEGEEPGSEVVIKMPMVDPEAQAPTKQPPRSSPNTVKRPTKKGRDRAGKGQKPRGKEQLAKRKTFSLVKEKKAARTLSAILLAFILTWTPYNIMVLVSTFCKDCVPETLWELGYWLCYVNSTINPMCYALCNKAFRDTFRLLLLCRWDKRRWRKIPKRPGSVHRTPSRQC
In short: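 Stable CHRM1-CHO cells (human receptor) were incubated 18 h, dye-loaded for 1 h at 37 C and exposed to test compounds for agonist activity, with calcium-dependent fluorescence followed kinetically.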

| SMILES | Potency [1] | Potency [2] | Potency [3] | Potency [4] | Potency [5] | Potency [6] | Potency [7] | Potency [8] | Potency [9] | Potency [10] | Potency [11] | Potency [12] | Potency [13] | Potency [14] | activation [15] | Potency [16] | Potency [17] | Potency [18] | Potency [19] | Potency [15] |
| --- | --- | --- | --- | --- | --- | --- | --- | --- | --- | --- | --- | --- | --- | --- | --- | --- | --- | --- | --- | --- |
| CN(C)c1nc(N(C)C)nc(N(C)C)n1 | inactive | 3.94 µM (active) and inactive | inactive | inactive | inactive | inactive | inactive | inactive | inactive | inactive | inactive | inactive | inactive | inactive | 17.3% [at 8.39 µM] (inactive) | inactive | inactive | – | – | – |
| NC(=NCCCCCCN=C(N)/N=C(\N)Nc1ccc(Cl)cc1)/N=C(\N)Nc1ccc(Cl)cc1 | 24.2 µM (active) [middle of 5 runs] | inactive | inactive | inactive | inactive | inactive | inactive | 40.4 µM (active) and 28.7 µM (active) and inactive | 32.1 µM (active) and 41.5 µM (active) and inactive | 45.3 µM (active) and inactive | inactive | inactive | – | – | – | inactive | – | inactive | inactive | – |
| CCCc1cc(=O)[nH]c(=S)[nH]1 | inactive | inactive | inactive | inactive | inactive | inactive | inactive | inactive | inactive | inactive | inactive | inactive | – | – | – | inactive | inactive | – | – | inactive |
| C/C=C/c1ccc(O)c(OC)c1 | inactive | inactive | inactive | inactive | inactive | inactive | inactive | inactive | inactive | inactive | inactive | inactive | – | inactive | – | inactive | inactive | – | – | inactive |
| CC(=O)Nc1nnc(S(N)(=O)=O)s1 | inactive | inactive | inactive | inactive | inactive | inactive | inactive | inactive | inactive | inactive | inactive | inactive | inactive | inactive | – | inactive | inactive | – | – | inactive |
| CCOc1ccc(NC(C)=O)cc1 | inactive | inactive | inactive | inactive | inactive | inactive | inactive | inactive | inactive | inactive | inactive | inactive | inactive | inactive | – | inactive | inactive | – | – | inactive |
| C/C=C/C(=O)N(CC)c1ccccc1C | inactive | inactive | inactive | inactive | inactive | inactive | inactive | inactive | inactive | inactive | inactive | inactive | inactive | inactive | – | inactive | inactive | – | – | – |
| Cc1noc(NS(=O)(=O)c2ccc(N)cc2)c1C | inactive | inactive | inactive | inactive | inactive | inactive | inactive | inactive | inactive | inactive | inactive | inactive | inactive | inactive | – | inactive | inactive | – | – | inactive |
